By Inhibition is commonly meant the change of the read-out against control, counted positive when it falls. High values mean strong suppression, low ones little suppression.

Consider 28 compounds from ChEMBL document CHEMBL1157539, “Thousands of chemical starting points for antimalarial lead identification” (Nature, 2010).

Where “and” joins values, the source holds several entries; their conditions need not be identical. Equal values may be shown once.

Holding throughout (type): functional
In assay [1] the test system is Plasmodium falciparum. Description: GSK_TCMDC: Inhibition of Plasmodium falciparum 3D7 in whole red blood cells, using parasite LDH activity as an index of growth. Test compounds present at 2uM.
For assay [2], the system named is Plasmodium falciparum. Description: GSK_TCMDC: Inhibition of Plasmodium falciparum Dd2 in whole red blood cells, using parasite LDH activity as an index of growth. Test compounds present at 2uM.
The subject of assay [3] is HepG2. Description: GSK_TCMDC: Percent inhibition of human HepG2 cell line. Test compounds present at 10uM.

Take `CNCCN(C)C(=O)Oc1c(Br)c(C)nc(C)c1-c1ccc(Oc2ccc(OC(F)(F)F)cc2)cc1.Cl`: the Inhibition in assay [1] came out at 98%; in assay [2], 98%; in assay [3], 19%.

For `C=C[C@H]1CN2CC[C@H]1C[C@H]2[C@H](O)c1ccnc2ccccc12` [CINCHONIDINE], the Inhibition in assay [1] is reported as 100%; in assay [2] it was 3%; in assay [3] it was 9%.

Take `C[C@@H](CC1CCCCC1)NCc1ccccc1O`: the Inhibition is on record as 98% in assay [1], 67% in assay [2] and 9% in assay [3].

For the compound `COC(=O)c1ccc(CC(C)NCC(O)c2ccccc2Cl)cc1` (centres undefined), the Inhibition in assay [1] turned out to be 94%; in assay [2], 55%; in assay [3], 1%.

For the compound `CC(Cc1ccc(NC(=O)CCCc2ccccc2)cc1)NCCc1cccc(Cl)c1.Cl` (centres undefined), the Inhibition in assay [1] amounted to 94%; in assay [2] it was 3%; in assay [3] it was 12%.

`COC(=O)/C=C/c1ccc(CC(C)NCC(O)c2cccc(Br)c2)cc1` (centres undefined): the results for the Inhibition in assay [1], in assay [2] and in assay [3] were 97%, 93% and 2%, respectively.

For the compound `COc1cccc(CCNC(C)Cc2ccc(OCCCCOc3ccccc3)cc2)c1` (centres undefined), the Inhibition in assay [1] is reported as 97%; in assay [2], 90%; in assay [3], 100%.

For the compound `Cc1nc(-c2ccc(-c3ccc(C(=O)Nc4ccc5c(c4)C4(CCNCC4)CO5)cc3)c(C)c2)no1.Cl`, the Inhibition worked out at 90% in assay [1], 15% in assay [2] and 37% in assay [3].

Regarding `CC(Cc1ccc(OCCOc2ccccc2)cc1)NCC(O)c1cccc(Cl)c1` (centres undefined), the Inhibition in assay [1] was determined as 99%; in assay [2] it was 99%; in assay [3] it was 12%.

For `CCCCCSc1cc(O)c(C(CNC)C(C)C)cc1OC.O=C(O)/C=C\C(=O)O` (centres undefined), the Inhibition came to 100% in assay [1], 99% in assay [2] and 5% in assay [3].

Turning to `O=C(/C=C/c1ccccc1Cl)NC1CCC(CN2CCC(c3c[nH]c4ccccc34)CC2)CC1` (centres undefined), the Inhibition in assay [1] is 100% and 99%; in assay [2], 51% and 35%; in assay [3] it was 33% and 41%.

Turning to `Oc1ccc(CN2CCN(CCOC(c3ccc(F)cc3)c3ccc(F)cc3)CC2)cc1Cl`, the Inhibition in assay [1] is 96%; in assay [2], 87%; in assay [3] it was 19%.

On to `Cn1nc(-c2ccc(S(=O)(=O)N3CCC(CN4CCC(c5c[nH]c6ccccc56)CC4)CC3)s2)cc1C(F)(F)F`, for which the Inhibition in assay [1] turned out to be 93%; in assay [2], 48%; in assay [3], 16%.

With `Oc1ccc(Cl)cc1CN1CCC(CCOC(c2ccccc2)c2ccccc2)CC1`, the Inhibition in assay [1] was determined as 98%; in assay [2], 99%; in assay [3], 14%.

For `CCOC(C(=O)OCC1CCCN1C(C)C)(c1ccccc1)c1ccccc1` (centres undefined), the Inhibition is given as 98% in assay [1], 2% in assay [2] and 0% in assay [3].

As to `O=C(NC1CCC(CN2CCC(c3c[nH]c4ccccc34)CC2)CC1)c1ccc(-c2ccccc2[N+](=O)[O-])o1` (centres undefined), the figures for the Inhibition in assay [1], in assay [2] and in assay [3] were 100%, 34% and 24%, respectively.

Turning to `NC(=O)c1ccc2[nH]cc(C3CCN(CC4CCC(NC(=O)/C=C/c5ccc(Cl)c(Cl)c5)CC4)CC3)c2c1` (centres undefined), the Inhibition in assay [1] was 100%; in assay [2], 26% and 32%; in assay [3] it was 0% and 11%.

With `O=C(/C=C/c1ccc(Cl)c(Cl)c1)NC1CCC(CN2CCC(c3c[nH]c4ccc(O)cc34)CC2)CC1` (centres undefined), the Inhibition in assay [1] was 100%; in assay [2], 100% and 99%; in assay [3], 35% and 38%.

For the compound `Oc1ccc2[nH]cc(C3=CCN(Cc4ccccc4)CC3)c2c1`, the results for the Inhibition in assay [1], in assay [2] and in assay [3] were 94%, 67% and 1%, respectively.

Regarding `COc1ccc2[nH]cc(C3CC4CCC(C3)N4CCC3CCN(C(=O)/C=C/c4ccc(Cl)c(Cl)c4)CC3)c2c1` (centres undefined), the figures for the Inhibition in assay [1], in assay [2] and in assay [3] were 100%, 80% and 38%, respectively.

Consider `CC(Cc1ccc(OCc2ccccc2)c(Cl)c1)NCC(O)c1cccc(C(F)(F)F)c1` (centres undefined), for which the results for the Inhibition in assay [1], in assay [2] and in assay [3] were 97%, 95% and 0%, respectively.

With `O=C(C=Cc1ccc(Br)cc1)NC1CCC(CN2CCC(c3c[nH]c4ccccc34)CC2)CC1` (centres undefined), the Inhibition is recorded as 100% in assay [1], 98% in assay [2] and 71% in assay [3].

Take `COC(=O)/C=C/c1ccc(CC(C)NCC(O)c2cccc(Cl)c2)cc1` (centres undefined): the values for the Inhibition in assay [1], in assay [2] and in assay [3] were 99%, 73% and 2%, respectively.

On to `CC[C@H]1CN2CC[C@@H]1C[C@H]2[C@H](O)c1cc(N2CCC(CO)CC2)nc2ccc(OC)cc12`, for which the Inhibition is 99% in assay [1], 99% in assay [2] and 4% in assay [3].

On to `COCC(=O)N(Cc1cccc(-c2ccc(CNCCc3ccccc3)cc2)c1)C1CCN(Cc2ccccc2)CC1.O=C(O)C(F)(F)F`, for which the figures for the Inhibition in assay [1], in assay [2] and in assay [3] were 93%, 45% and 44%, respectively.

Take `CCCCCOc1ccc(CC(C)NCC(O)c2cccc(Cl)c2)cc1` (centres undefined): the Inhibition in assay [1] is recorded as 100%; in assay [2], 99%; in assay [3] it was 0%.

For `O=C(NC1CCC(CN2CCC(c3c[nH]c4ccccc34)CC2)CC1)c1cc(-c2ccccc2Cl)n(-c2cccc(Cl)c2)n1` (centres undefined), the Inhibition in assay [1] is on record as 95%; in assay [2], 24%; in assay [3], 58%.

Turning to `CNCCCCCCc1ccc(CC(C)NCC(O)c2cccc(Cl)c2)cc1.Cl` (centres undefined), the Inhibition in assay [1] is recorded as 94%; in assay [2], 76%; in assay [3], 22%.
